# Experimental data from article PMC5540273 (PLoS ONE, 2017).
# Tests used:
# Conditions in all cases: concentration: 1 μM,replicates: in singlicate; n = 1
# [1] = system: STK36
# [2] = system: STK39
# [3] = system: SYK
# [4] = system: SgK110
# [5] = system: T1, TAK1
# T1 construct: gene MAP3K7
# [6] = system: TAOK1
# [7] = system: TAOK2
# [8] = system: TAOK3
# [9] = system: TBK1
# [10] = system: TEC
# 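Note: KINOMEscan kinase panel screen.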
SMILES,%Inh [1],%Inh [2],%Inh [3],%Inh [4],%Inh [5],%Inh [6],%Inh [7],%Inh [8],%Inh [9],%Inh [10]
CS(=O)(=O)c1cccc(CNc2nc(Nc3ccc4c(c3)[C@@H]3C[C@@H]4CNC3=O)ncc2C(F)(F)F)c1,10%,9%,93.8%,0%,92.2%,51%,24%,36%,98.6%,0%
COc1cc2ncn(-c3cc(OCC4CCCCC4)c(C(N)=O)s3)c2cc1OC [GSK204559],0%,7%,35%,0%,96.5%,0%,0%,0%,26%,13%
CCN1CCN(CCCC(=O)Nc2n[nH]c3nc(-c4ccc(O)cc4)c(Br)cc23)CC1 [SB-731579],0%,0%,0%,0%,11%,53%,65%,66%,0%,0%
COc1cc2nccc(Nc3ccc(Oc4ccccc4)cc3)c2cc1OC.Cl [GI261656],0%,1%,0%,0%,0%,0%,0%,0%,13%,92.8%
CC(C(=O)NC1CCN(c2ccnc(Nc3ccc(F)cc3)n2)C1)c1ccc(Cl)cc1 (stereo not shown) [GSK1379713],0%,0%,30%,13%,0%,0%,0%,0%,0%,0%
C[C@@H]1CCN(C(=O)N2CCCC2)C[C@@H]1N(C)c1ncnc2[nH]ccc12,7%,0%,21%,73%,43%,0%,0%,0%,64%,0%
COC(=O)Nc1nc2cc(Oc3ccc(NC(=O)Nc4cc(C(F)(F)F)ccc4Cl)cc3)ccc2[nH]1.Cl [GW697465],0%,13%,24%,0%,62%,0%,0%,0%,0%,15%
CC(=O)c1c(-c2ccncc2)[nH]c(-c2ccncc2)c1C [GW493036],10%,20%,24%,0%,19%,63%,0%,0%,0%,0%
CN1CCN(CCNc2nc3cc(Oc4ccc(NC(=O)Nc5cc(C(F)(F)F)ccc5F)cc4)ccc3[nH]2)CC1.Cl.Cl [GW768504],13%,0%,16%,57%,0%,0%,38%,0%,28%,0%
Cc1cccc2c(-c3ccncc3)c(-c3ccc(F)cc3)nn12.Cl [GW461487],24%,12%,25%,0%,0%,1%,0%,5%,16%,0%
CCCC(=O)Nc1n[nH]c2ncccc12 [SB-601436],4%,0%,8%,0%,0%,2%,3%,0%,0%,0%
CSc1nccc(-c2c(-c3ccc(F)cc3)ncn2CCCN2CCOCC2)n1.Cl [SB-217146],0%,0%,5%,3%,3%,0%,45%,6%,33%,2%
Cl.c1ccc(Oc2ccc(Nc3ccnc4cc(-c5ccc(CN6CCNCC6)o5)ccc34)cc2)nc1 [GW567142],0%,1%,0%,0%,3%,0%,0%,0%,25%,26%
COc1ccc(Nc2nccc(N3CCC(NC(=O)c4cccc(C#N)c4)C3)n2)cc1 (stereo not shown) [GSK1379730],0%,0%,19%,0%,0%,0%,0%,0%,0%,0%
C[C@@H]1CNc2c(sc3ccc4nc(-c5ccncc5)ccc4c23)C(=O)N1,6%,0%,11%,0%,62%,75%,0%,0%,9%,0%
CC(C)S(=O)(=O)N1CCN(Cc2ccc3c(c2)nc(NC(=O)c2ccsc2)n3C[C@H](O)c2ccccc2)CC1 [GW635815],0%,10%,78%,0%,79%,0%,0%,0%,50%,0%
CC(=O)Nc1ccc(-c2cc3ncnc(SCC(=O)O)c3s2)cc1,1%,0%,1%,0%,17%,0%,0%,0%,15%,0%
OCCn1cc(-c2cnc3nnn(Cc4ccc5ncccc5c4)c3n2)cn1,0%,0%,0%,0%,12%,0%,0%,0%,0%,0%
Cn1cc(-c2cccc3c(N)c(C(N)=O)nnc23)cn1,6%,29%,11%,0%,21%,25%,29%,12%,31%,0%
C[C@@H](Oc1cc(-n2cnc3cc(-c4cnn(C)c4)ccc32)sc1C(N)=O)c1ccccc1Cl [GSK580432],0%,10%,92.3%,0%,0%,0%,0%,0%,0%,0%
Cn1ccc2ncnc(Oc3ccc(NC(=O)Nc4cccc(C(F)(F)F)c4)c(F)c3)c21,0%,3%,43%,0%,31%,0%,38%,0%,51%,5%
Nc1nccc(-c2ccc3c(N)n[nH]c3c2)n1 [GSK1034945],0%,1%,0%,0%,8%,62%,0%,0%,20%,13%
